Sampled rows, rich in hits. Any-hit rate of the full collection: about 4.5%.
PrPC surface inh = cell surface PrPC inhibition, primary TR-FRET screen; TR-FRET read-out; inhibition, % at 13.8 µM; actives 0.43% (n = 370,000); AID 720596; in the data active = inhibition above about 24%; note: 0% = median of the test wells and 100% = reference compound wells
GDH-TPI counter = GDH-TPI coupled enzyme inhibition counter-screen; GDH-TPI coupled enzyme counterscreen, NADH absorbance; inhibition, % at 4.8 µM; actives 1.2% (n = 360,000); AID 588335; in the data active = inhibition above about 30%;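 note: 0% = DMSO wells and 100% = wells lacking the enzyme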
Mtb FBA inh = inhibits M. tuberculosis FBA enzyme; AID 588726; actives 2.3% (n = 360,000); P9WQA3; inhibition, % at 1 µM; purified M. tuberculosis FBA, fluorescence read-out; in the data active = inhibition above about 27%;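 note: 0% = vehicle and 100% = reference inhibitor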
Target sequence (P9WQA3 whole entry, looked up): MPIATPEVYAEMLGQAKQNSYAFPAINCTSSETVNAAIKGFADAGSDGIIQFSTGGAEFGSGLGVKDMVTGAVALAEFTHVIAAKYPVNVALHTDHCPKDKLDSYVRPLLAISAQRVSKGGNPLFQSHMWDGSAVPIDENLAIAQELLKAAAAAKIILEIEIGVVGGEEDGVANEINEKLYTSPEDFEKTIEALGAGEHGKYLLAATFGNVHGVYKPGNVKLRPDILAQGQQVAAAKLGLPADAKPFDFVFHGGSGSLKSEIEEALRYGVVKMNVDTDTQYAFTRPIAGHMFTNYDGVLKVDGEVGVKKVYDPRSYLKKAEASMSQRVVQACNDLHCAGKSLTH
PfHsp40 yeast = compounds rescuing yeast from Plasmodium falciparum HSP40 toxicity | S. cerevisiae expressing PfHsp40, growth rescue, ATP luminescence | growth rescue, % at 12.5 µM | actives 0.68% (n = 340,000) | AID 504582; in the data active = growth rescue above about 28%, passing the limit was not always enough; inconclusive = no clear call, values can overlap the other calls;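 note: yeast W303a lacking pdr1 and pdr3 grown in galactose medium; growth measured after three days at 30 °C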
PrP 5UTR inh = inhibition of PrP 5' UTR reporter expression | inhibition, % (concentration not given with the values) | AID 488862 | cell-based PrP 5' UTR mRNA reporter, plate reader | actives 0.35% (n = 340,000); in the data active = inhibition above about 52%; note: 0 = median of the neutral control wells
BJeLR lethal = kills HRASV12-expressing BJeLR cells; BJeLR (HRASV12) viability, CellTiter-Glo ATP luminescence, 48 h; actives 0.17% (n = 300,000); inhibition, % (concentration not given with the values); in the data active = inhibition above about 50%; inconclusive = no clear call, values can overlap the other calls
* = called active by the depositor; ? = inconclusive; nt = not tested or not shown; + = active, no number.

SMILES	PrPC surface inh	GDH-TPI counter	Mtb FBA inh	PfHsp40 yeast	PrP 5UTR inh	BJeLR lethal
CSc1nccc(Oc2cncc(Cl)c2)n1	7	-4	0	0	-11	5
Cc1cc(N2CCOCC2)nc2ccc(NC(=O)CCC(=O)N3CCN(c4ccccc4)CC3)cc12	-1	1	14	-1	-28	-5
CCCCN(C)C(=O)c1ccc2c(c1)NC(=O)C(C)(C)O2	-2	nt	nt	nt	nt	nt
COc1cc(NC(=O)c2ccco2)c(OC)cc1NC(=O)Nc1ccc(Cl)cc1	2	31*	7	3	-5	0
CCc1cccc(NC(=O)c2cnn(-c3ccccc3)c2C)c1	5	2	3	38*	-70	3
C#CCOCCOCCOCCNc1nc(N2CCN(C(=O)[C@H](CCCCN)n3cc([C@@H](N)C(C)CC)nn3)CC2)nc(N2CCN(C(=O)[C@H](Cc3cc4ccccc4[nH]3)n3cc([C@@H](N)CC(C)C)nn3)CC2)n1 (some centres undefined)	nt	8	3	39*	1	2
O=C(COc1ncnc2ccccc12)NCC1CCCO1 (centres undefined)	-1	-1	1	0	-29	-6
O=C(NNC(=S)NC(=O)c1ccccc1[N+](=O)[O-])c1ccccc1[N+](=O)[O-]	-20	3	-3	0	-5	-1
O=C(N/N=C/c1cc(Cl)ccc1O)c1ccccc1Br	-1	14	14	108*	3	7
COc1ccccc1N(CC(=O)N1CCOCC1)S(C)(=O)=O	7	13	1	-2	-14	1
CCOc1cc(/C=N/Nc2ncnc(Cl)c2N)ccc1O	-13	33*	-3	0	-66	-5
O=C(COc1ccc2oc(-c3ccco3)cc(=O)c2c1)N1CCCCC1	-14	51*	157*	-1	-18	6
COc1ccc(OC)c(CN2C(=O)CCCCC2(C)c2nnnn2C2CCCC2)c1 (centres undefined)	-2	nt	nt	nt	nt	nt
CCCCN(C)CCNC(=O)c1cc2cc3ccc(OC)cc3nc2o1	-36	24	+	-1	-12	0
CCCOc1ccc(C(=O)N/N=C/c2ccc(-c3ccc(S(=O)(=O)Nc4ncccn4)cc3)o2)cc1	1	33*	25	-1	-13	-15
CO/N=C/C=C1/N(C)c2ccccc2C1(C)C	5	60*	-2	1	0	0
COC(=O)C1CCN(c2ccc(Cl)nn2)CC1	-4	5	3	1	0	nt
CCOc1ccc2c(c1)c(N=NC(N)=S)c(O)n2C	-17	31*	-1	0	nt	11
CCN(CC)c1ccc(C=Nc2ccc(C)cc2)c(O)c1	2	45*	-2	-1	-14	7
O=C(N/N=C/c1c[nH]c2ccccc12)c1ccn(Cc2ccc(Cl)cc2)n1	3	32*	0	0	-26	-4
Cc1[nH]n(C(N)=S)c(=O)c1N=Nc1ccc2ccccc2c1	-8	14	-13	55*	-88	3
O=C(COC(=O)c1ccc2ncsc2c1)Nc1cc([N+](=O)[O-])ccc1Cl	-7	15	-2	-2	-11	nt
N#CC1(NC(=O)COC(=O)c2nccnc2N)CCCCC1	-2	10	165*	1	-6	4
CC(C)CNc1cccc2c1S(=O)(=O)N(Cc1cn(Cc3cccc(C(F)(F)F)c3)nn1)Cc1ccccc1O2	-7	nt	nt	nt	nt	nt
CN(C)c1ccc(/C=N/NC(=O)c2cnc3ccccc3c2)cc1	5	32*	-2	-1	-20	4
SMILES	PrPC surface inh	GDH-TPI counter	Mtb FBA inh	PfHsp40 yeast	PrP 5UTR inh	BJeLR lethal
CCCc1cc(=O)n2[nH]c(SCc3ccc(Cl)cc3)nc2n1	0	4	4	-3	-5	-1
CN(C)[C@@H]1CCN(c2cccc3c2S(=O)(=O)N2CC[C@H](C2)O3)C1	8	nt	nt	nt	nt	nt
CCOC(=O)/C(C#N)=C1/SC(CC)C(=O)N1c1ccc(C)cc1 (centres undefined)	6	8	2	-1	-31	-4
Cn1c2ccccc2c2cc(C(=O)NNS(=O)(=O)c3ccc(F)cc3)sc21	2	34*	23	5	-17	-2
CC(C)Cn1c(/C=C/c2ccco2)nc2ccccc21	-5	12	6	2	-21	8
COc1ccc(C)c2sc(=NC(=O)c3cccc(N4C(=O)CCC4=O)c3)n(C)c12	13	13	-1	-1	-6	7
COCCCn1c(N)c(C(=O)OC(C)COC)c2nc3ccccc3nc21 (centres undefined)	-10	16	+	-1	-13	-1

Screens from PubChem.
